Only some compounds are listed: those with a hit (about 7.6% of all), similar ones and a draw of the others.
PLAP act = PLAP enzyme activators, biochemical, luminescence, HTS; Alkaline phosphatase, placental type (Homo sapiens), P05187; purified PLAP enzyme, luminescent substrate read-out; hits give high values; activation fold at 20 µM; hit rate 1.2% among 96,000; AID 696, 2007; in the data active means activation fold above about 2
Target sequence (P05187 whole entry, looked up): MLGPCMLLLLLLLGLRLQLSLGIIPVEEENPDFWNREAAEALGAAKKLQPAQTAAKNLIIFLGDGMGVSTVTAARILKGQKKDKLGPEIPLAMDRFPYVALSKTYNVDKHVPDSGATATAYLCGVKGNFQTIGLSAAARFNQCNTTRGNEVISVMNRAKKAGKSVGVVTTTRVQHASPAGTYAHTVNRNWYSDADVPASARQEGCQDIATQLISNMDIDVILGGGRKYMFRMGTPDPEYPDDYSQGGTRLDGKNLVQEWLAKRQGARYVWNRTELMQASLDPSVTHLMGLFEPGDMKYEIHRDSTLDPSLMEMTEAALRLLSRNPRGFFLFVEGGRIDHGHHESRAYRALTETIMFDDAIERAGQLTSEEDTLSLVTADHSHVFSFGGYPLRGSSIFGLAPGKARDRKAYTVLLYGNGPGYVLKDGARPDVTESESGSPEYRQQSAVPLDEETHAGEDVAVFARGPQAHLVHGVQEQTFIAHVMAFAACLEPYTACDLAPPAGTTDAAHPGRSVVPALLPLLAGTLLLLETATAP
Cav3 T inh = Cav3.2 calcium influx blockers – cell-based, Fluo-4 calcium fluorescence, FDSS, MLSMR library, primary screen; AID 449739, 2010; B-score at 10 µM; Cav3.2-expressing cells; hits give low values; Voltage-dependent T-type calcium channel subunit alpha-1H (Homo sapiens), O95180; hit rate 4% among 100,000;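 active means single-dose well whose peak fluorescence ratio is a statistical outlier from its plate by either plate-standardised score or position-corrected B-score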
M1 ag = M1 muscarinic receptor agonists, primary screen, CHO-M1 cells, Fluo-4 calcium, agonist mode; Muscarinic acetylcholine receptor M1; Fluo-4 calcium fluorescence; hits give high values; B-score at 10 µM; hit rate 3% among 64,000; AID 626, 2007;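 active means fluorescence rise, raw or as B-score row- and column-corrected plate score, outside the 99.7% band of its plate's samples, either direction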
M1 antag = antagonists of rat M1 muscarinic receptor; CHO-M1 cells, Fluo-4 calcium, ACh EC80 antagonist mode; hits give low values; Muscarinic acetylcholine receptor M1 (Rattus norvegicus), P08482; AID 628, 2007; B-score at 10 µM; hit rate 3.4% among 64,000;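 active means calcium fluorescence response, raw or row-and-column corrected B-score, differing from the plate sample mean either way at a set confidence level, mostly lower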
* = called active by the depositor; nt = no result given.

SMILES	PLAP act	Cav3 T inh	M1 ag	M1 antag
O=C(c1cccc(-n2cnnn2)c1)N1CC=C(c2ccccc2)CC1	1	-4.6*	-0.29	0.35
CC1(C)SCC2C(=O)N3C(CSC3(C)C)C(=O)N21 (centres undefined)	0.9	0.45	-1.1	-1
CCC(=O)N(CCC(c1ccccc1)c1ccco1)Cc1cccs1 (centres undefined)	1.2	-9.4*	nt	nt
[N-]=[N+]=CC(=O)CC(c1ccccc1)N1C(=O)c2ccccc2C1=O (centres undefined)	2*	nt	0.51	-0.097
Cc1ccc(O)c(C(=O)c2cnn(C(=O)Cc3csc(C)n3)c2)c1	1.8	-1.3	0.58	0.17
C=CCOc1c(Br)cc(CNc2nccs2)cc1OC	nt	-7.9*	nt	nt
C=CCNC(=O)C(=O)c1cccn1-c1ccsc1C(=O)OC	0.9	-0.52	nt	nt
CC1CC(C)(C)N2C(=O)C3(Nc4ccccc4S3)c3cccc1c32 (centres undefined)	1.1	-4.7*	nt	nt
CCCCOc1ccc(CSc2ncn[nH]2)cc1	2.3*	-2.2	0.017	-0.23
O=C(NS(=O)(=O)c1ccc(NC(=O)C2CCCO2)cc1)c1ccccc1 (centres undefined)	nt	0.93	-0.24	0.12
COc1ccc(Cl)cc1NC(=O)CSc1nncn1-c1cccnc1	1.4	1	1.2	0.066
O=C1c2cccc3c(Nc4ccccc4Cl)c([N+](=O)[O-])cc(c23)C(=O)N1CCO	1	-2.2	nt	nt
Cc1nc2ncnn2c(C)c1CCC(=O)N1CCN(c2ccccn2)CC1	1.1	-0.092	0.92	0.4
CCOC(=O)C1=NN(N=O)C2(CC(=O)N(c3cc(C)cc(C)c3)C2=O)C1 (centres undefined)	1.4	nt	nt	nt
COc1cccc(NC(=O)Cn2c(-c3cncs3)nc3ccccc32)c1	2*	-0.35	0.28	0.31
Cc1csc(NC(=O)CSc2nnc(-c3ccco3)n2C)n1	1.2	nt	0.0057	0.29
COc1cccc(NC(=O)CN2CCN(S(=O)(=O)c3ccc(F)cc3)CC2)c1	1.4	0.026	nt	nt
O=C(CN(Cc1ccccc1Cl)C(=O)c1ccc(CN2CCOCC2)o1)NCC1CCCO1 (centres undefined)	1.3	-0.0092	nt	nt
CN(C)S(=O)(=O)c1cccc(C(=O)N(Cc2ccc(F)cc2)Cc2ccco2)c1	1.5	-4.5*	0.11	-1.6
COc1ccc(C(CC(=O)Nc2ccc(F)cc2)c2ccccc2)cc1 (centres undefined)	1	-6.2*	nt	nt
CCCCOc1ccc(C2(C)CC(=O)NC2=O)cc1 (centres undefined)	1.3	0.33	-0.46	0.017
Cn1c(-c2c(N)n(CCc3ccccc3)c3nc4ccccc4nc23)nc2ccccc21	2.1*	-3.6	nt	nt
Cc1ccc(C(=O)NCc2ccco2)cc1S(=O)(=O)Nc1cccc(Cl)c1	1.7	-6*	nt	nt
CC(C)(C)CC(=O)Nc1nnc(C(F)(F)F)s1	nt	-0.97	nt	nt
CCOC(=O)CN(C(=O)CSc1nnc(-c2ccncc2)n1CCCOC)c1ccccc1	nt	-0.47	nt	nt
SMILES	PLAP act	Cav3 T inh	M1 ag	M1 antag
Cn1cccc1Cc1nnc(SCC(=O)NCc2ccc(F)cc2)n1-c1ccc(F)cc1	1.5	-4.1	-0.68	0.36
COc1ccc(C(=O)Oc2c(CN3CCOCC3)cc(Cl)c3cccnc23)cc1	2*	-3.3	-0.37	-0.28
Cc1sc2ncnc(OCC(=O)NC(C)C)c2c1C	0.9	0.002	nt	nt
CCc1ccc(NC(=O)C(=O)NCCN2CCN(C(=O)c3ccco3)CC2)cc1	nt	1.6	nt	nt
CCOC(=O)c1[nH]nc(-c2cc(CC)c(O)cc2O)c1-c1cscn1	2.1*	0.25	nt	nt
O=C(CCCSc1ccccc1)Nc1nc(-c2ccccn2)cs1	1.6	-6.3*	nt	nt
CC(=O)SCC(=O)N=c1sc2cc(F)ccc2n1C	0.9	-6.2*	0.075	-0.061
O=C(NC12CC3CC(CC(C3)C1)C2)N1CCN(S(=O)(=O)c2ccc(Cl)cc2)CC1	0.9	-7*	-0.9	0
O=[N+]([O-])c1cc(S(=O)(=O)C(F)(F)F)ccc1Sc1nc2ccccc2[nH]1	1.1	-4.5*	nt	nt
Cc1ccc(C)n1-n1c(C)nc2scc(-c3cccs3)c2c1=O	1.2	-3.9*	-0.075	-0.72
Cc1cccc(C)c1NC(=O)C(c1ccc([N+](=O)[O-])cc1)N1CCCCC1 (centres undefined)	1	-5.6*	nt	nt
COc1ccc(CCNc2oc(COc3ccccc3Cl)nc2C#N)cc1OC	nt	-5.8*	1.7	-0.82
O=C(CCn1c(=S)[nH]c2ccccc2c1=O)N1CCN(c2ccccn2)CC1	nt	nt	0.26	-1.1
COc1ccccc1OCCC(=O)OCC(=O)Nc1ncc(Cl)cc1Cl	1.5	0.8	-1.4	-0.09
O=C(NCC1COc2ccccc2O1)c1cc2ccccc2o1 (centres undefined)	nt	-1.8	nt	nt
CCSc1nc2c(cnn2-c2ccc(C)c(C)c2)c(=O)[nH]1	1.2	0.0083	0.32	-0.18
